Source: PubChem BioAssay
Most compounds without a hit are left out; they make up all but 12% or so of the library.
JMJD2A Tudor inh: qHTS Assay for Inhibitors of JMJD2A-Tudor Domain; AlphaScreen JMJD2A-Tudor / H3K4me3 peptide binding; Potency, µM (titrated, usually from 114 µM), most hits filed as inhibitors; AID 504339, 2011; 390,000 compounds, 4.4% hits; also: nearly all actives have a fitted effect of over 50% in size
G9a inh: qHTS Assay for Inhibitors of Histone Lysine Methyltransferase G9a; Histone-lysine N-methyltransferase EHMT2 (Homo sapiens), Q96KQ7; G9a H3K9 monomethylation, AlphaScreen, 2 h; Potency, µM (titrated, usually from 102 µM), usual class: inhibitors; 350,000 compounds, 8.8% hits; also: nearly all actives have a fitted effect of over 75% in size
Target sequence (Q96KQ7 913-1193 limits assumed): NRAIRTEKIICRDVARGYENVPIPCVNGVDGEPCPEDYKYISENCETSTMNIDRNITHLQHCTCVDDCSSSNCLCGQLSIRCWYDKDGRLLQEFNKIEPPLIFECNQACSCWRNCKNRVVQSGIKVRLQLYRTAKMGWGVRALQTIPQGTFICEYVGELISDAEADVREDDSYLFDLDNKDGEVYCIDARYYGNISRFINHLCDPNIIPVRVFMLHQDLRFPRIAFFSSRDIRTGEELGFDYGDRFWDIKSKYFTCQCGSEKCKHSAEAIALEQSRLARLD
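AlphaScreen detection with an anti-monomethyl H3K9 antibody quantified product after a 2 h room-temperature reaction containing 500 nM biotinylated H3K9 peptide, 20 µM SAM and 20 nM enzyme, which had been preincubated 15 min with compound.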
Sfp PPTase inh: qHTS Assay for Inhibitors of Bacillus subtilis Sfp phosphopantetheinyl transferase (PPTase); Potency, µM, actives largely listed as inhibitors; Biochemical Sfp PPTase activity, qHTS; 310,000 compounds, 3.5% hits; AID 1490, 2009; 4'-phosphopantetheinyl transferase ffp (Bacillus subtilis), Q9F4F7;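 also: the enzyme is Sfp with the accession as filed and its product quenches rhodamine fluorescence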
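Fluorescence-quenching assay with 15 nM Sfp, 5 uM rhodamine-CoA and 12.5 uM BHQ-2-labelled ybbR peptide in pH 7.6 Hepes/MgCl2 buffer. Enzyme was pre-incubated with compound for 15 min at room temperature. Rate was taken from the 30-min fluorescence change (525/598 nm).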
HP1b chromo inh: HTS for Inhibitors of HP1-beta Chromodomain Interactions with Methylated Histone Tails. Chromobox protein homolog 1 (Homo sapiens), P83916. 390,000 compounds, 0.56% hits. AID 540317, 2011. AlphaScreen HP1-beta / biotin-H3K9me3 peptide binding. Potency, µM (series often up to 114 µM), hits mostly inhibitors; also: nearly all actives have a fitted effect of over 70% in size
Target sequence (P83916 whole entry, looked up): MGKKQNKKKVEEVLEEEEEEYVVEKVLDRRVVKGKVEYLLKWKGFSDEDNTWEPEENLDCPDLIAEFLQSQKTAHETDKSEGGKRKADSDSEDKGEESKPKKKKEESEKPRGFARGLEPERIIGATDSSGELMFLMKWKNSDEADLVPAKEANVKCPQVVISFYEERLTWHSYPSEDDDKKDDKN
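AlphaScreen: HP1-beta (50 nM) preformed 30 min with biotin-H3(1-18)K9me3 peptide (50 nM) in PBS pH 7.4, 0.01% Tween-20. Compound added for 30 min at RT, then streptavidin donor/nickel chelate acceptor beads (10 ug/mL) for 30 min.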
BAZ2B inh: qHTS Assay for Inhibitors of BAZ2B | Potency, µM (highest dose often 114 µM), most hits filed as inhibitors | 360,000 compounds, 4.4% hits | Bromodomain adjacent to zinc finger domain protein 2B (Homo sapiens), Q9UIF8 | AID 504333, 2011 | AlphaScreen BAZ2B-H3K14Ac peptide displacement; also: nearly all actives have a fitted effect of over 60% in size
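BAZ2B (50 nM) with biotin-H3(5-23)K14Ac peptide (50 nM) in PBS pH 7.4, 0.01% Tween-20, preformed 30 min, then compound 30 min at room temperature; top concentration 110uM. AlphaScreen streptavidin donor/nickel chelate acceptor beads (10 ug/mL final), 20 min dark, signal read.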
PLK1 PBD block: qHTS for Inhibitors of PLK1-PDB (polo-like kinase 1 - polo-box domain): Primary Screen | Plk1 PBD binding of FITC phosphopeptide, fluorescence polarization | Serine/threonine-protein kinase PLK1 (Homo sapiens), P53350 | Potency, µM, hits mostly inhibitors | 360,000 compounds, 2.8% hits | AID 720504, 2013; also: series mostly up to about 57 µM; nearly all actives have a fitted effect of over 65% in size
Hits are given with their value; n = inactive; u = inconclusive; x = no result given; [ ] = remark or other dose. Calls follow the shape of the dose curve; as a rule, active = well fitted curve in the direction sought with a large enough effect; inconclusive = small, poorly fitted or top-dose-only effect, or another doubt; inactive = no such curve, though single readings can be large; an effect the other way counts as inactive or inconclusive.

SMILES	JMJD2A Tudor inh	G9a inh	Sfp PPTase inh	HP1b chromo inh	BAZ2B inh	PLK1 PBD block
CCOC(=O)c1ccc(S(=O)(=O)n2c(CN3CCCCC3)nc3ccccc32)cc1	n	50µM	n	n	n	n
O=C(Nc1cccc2ccccc12)NC1CCCCC1O (stereo not given)	n	n[2.33 µM]	x	n	n	n
O=C(CCCC(=O)c1ccccc1)Nc1ccc(F)cc1	n	n[12.7 µM]	n	n	n	n
Nc1ccccc1SCc1c(Cl)cccc1Cl	n	n	n	n	n	n
CC(C)(C)OC(=O)N1Cc2ccccc2C[C@H]1C(=O)O	n[11.4 µM]	56µM	n	n	u	n
C#CCOCCOCCOCCNc1nc(N2CCN(C(=O)[C@H](CCC(=O)O)n3cc(C(N)Cc4ccc(O)cc4)nn3)CC2)nc(N2CCN(C(=O)[C@H](CCC(=O)O)n3cc(C(N)[C@H](C)CC)nn3)CC2)n1 (stereo not given in full)	25µM	n	n	n	40µM	n
CC(C)c1ccc(NC(=O)C2CCN(C(=O)[C@@H]3Cc4ccccc4CN3)CC2)cc1	n	x	n	n	n	n
COc1ccc(-n2cnc3cc(C(=O)NC4CCCCCC4)ccc32)cc1	n	n	x	n	u	x
COc1ccc(CCN2CC(C(=O)Nc3cc(S(C)(=O)=O)ccc3Cl)CC2=O)cc1OC (stereo not given)	n	n	x	n	n	n
COc1ccc(S(=O)(=O)N2CCN(C(=O)CN3C(=O)NC(C)(c4ccc5ccccc5c4)C3=O)CC2)cc1 (stereo not given)	n	n[0.501 µM]	x	n	n	n
Cc1cccc(C)c1N1C(=O)[C@@H]2C(c3ccccc3Cl)=NO[C@@H]2C1=O	n	50.1µM	n	n	n	n
Cc1ccc(/C=N\NC(=O)CNC(=O)C23CC4CC(CC(C4)C2)C3)o1	n	n[12.7 µM]	56µM	n	n	n
Cc1ccc2cccnc2c1N	22µM	n	n	n	u	n
C/C(=N\Nc1ccc(F)cc1F)c1cccs1	x	25.1µM	n	x	n	x
Cc1ccc(OCC(=O)NCCCNC(=O)c2ccco2)cc1	n	n	n	n	n	n
CCc1ccc(/C=C2/SC(N3CCOCC3)=NC2=O)cc1	n	x	n	n	n	u
CSc1nc(O)c(C(c2ccc(F)cc2)c2c(O)nc(SC)[nH]c2=O)c(=O)[nH]1	n	x	x	n	x	u
COCCNc1cc(-c2ccccc2C(F)(F)F)ncn1	x	x	n	x	x	x
Cc1ccc(NC(=O)CSc2sc3c(O)cc(=O)[nH]c3c2C#N)c(F)c1	n	u	u	n	u	u
CC(NC(=O)C(=O)NCCCn1ccnc1)c1ccccc1 (stereo not given)	n	n	n	n	n	n
Cc1cc2c(nc1C)CCCN2CC(O)CN1CCCc2nc(C)c(C)cc21	x	x	n	x	x	x
Cc1ccc(S(=O)(=O)CCC(=O)Oc2ccc3c(C)cc(=O)oc3c2)cc1	u	50.1µM	x	n	n	u
Cc1ccc(NCc2ccncc2)c(Br)c1	1.58µM	x	u	28.2µM	22.4µM	n
COc1ccc(/C=N/n2cnn(Cc3ccccc3Cl)c2=S)cc1	n	28.2µM	25.1µM	u	n	26.7µM
S=c1[nH]nc(-c2ccncc2)n1/N=C/C=C/c1ccccc1	4.5µM	u	n	u	n	n
SMILES	JMJD2A Tudor inh	G9a inh	Sfp PPTase inh	HP1b chromo inh	BAZ2B inh	PLK1 PBD block
C=CCNC(=O)c1ccccc1NC(=O)c1ccccc1SC	n	x	20µM	n	n	n
Cc1ccc(-c2c(C#N)c(N)nc3c2CCCCC3)o1	n	79.4µM	50.1µM	n	n	n
COc1ccc(C(CCN2CCCC2)c2c(OC)cc(OC)c3c(-c4ccccc4)cc(=O)oc23)cc1 (stereo not given)	u	n[12.7 µM]	n	n	n	n
O=S(=O)(Oc1ccc(Cl)cc1)c1ccccc1	x	x	n	x	x	x
COC(=O)c1ccc(C(=O)Nc2ccc(N)cc2N)cc1	n	45µM	n	n	u	n
O=C(CNC(=O)c1ccc(S(=O)(=O)N2CCCCC2)cc1)N/N=C/c1ccco1	n	n	n	n	n	n
CC(C)(C)NC(=S)N/N=C\c1ccc(-c2ccc([N+](=O)[O-])cc2)o1	u	n	32µM	n	u	n
O=C(CNc1ccccc1)c1ccc([N+](=O)[O-])cc1	n	4.47µM	50.1µM	n	u	u
COc1cc(OC)c(NC(=O)c2c3c(nc4ccccc24)C(=O)N(C2CCCCC2)C3)cc1Cl	n	n	x	n	n	x
Cc1ccccc1-c1ncnn1-c1sc2c(c1C#N)CCCCC2	u	u	x	n	n	x
COc1ccc2c(c1)c(N1CCCC1=O)c(C(=O)Nc1ccc(Cl)cc1C)n2C	n	n	x	n	n	x
CN(C)CCCOc1ccc(Cl)cc1Br	1µM	n[0.501 µM]	n	u	45µM	n
COc1ccc2[nH]c3c(c2c1)CCN1C(=O)C(CC(=O)NC(C)(C)C)C[C@H](C(=O)N2CCCCC2)[C@@]31C (stereo not given in full)	n	x	x	n	x	n
Cc1cccc(-n2c(N)cc(=O)[nH]c2=S)c1	n	50.1µM	n	n	n	n
Cc1ccc(S(=O)(=O)N(C)C)cc1NC(=S)NNC(=O)C(N)=O	n[11.4 µM]	45µM	n	n	n	n
Cc1c(CCO)c(=O)[nH]n1S(=O)(=O)c1ccc(Cl)cc1Cl	n	n	n	n	n	n
CCc1ccc(S(=O)(=O)c2nnn3c2nc(NC2CCCC2)c2sccc23)cc1	n	n	x	n	n	x
Cc1ccc(/C=N/Nc2cc(C)nc(N3CCOCC3)n2)cc1	u	n	n	n	n	n
Cc1ccc(NS(=O)(=O)c2ccc3[nH]c4c(c3c2)CCCC4)c(C)c1	28.2µM	15.8µM	x	u	39.8µM	x
CCCC(=O)Nc1ccc(C2C(=O)c3ccccc3C2=O)cc1	n	79µM	n	n	u	n
CC1=CC(C)=Nc2ccccc2N1	n	40µM	n	n	u	n
O=C(NCc1n[nH]c(=S)n1-c1cccc(C(F)(F)F)c1)c1ccco1	13µM	13µM	n	n	n	n
COc1ccc(CCN(C)CCC(=O)Nc2cccc(C)c2)cc1OC	n	u	n	n	n	n
S=C1NC(c2ccccc2)N2C(=S)NC(c3ccccc3)N12 (stereo not given)	12.6µM	u	56.2µM	31.6µM	79.4µM	u
Cn1cnc(C(=O)N2CCN(c3ccccc3)CC2)c1C(=O)N1CCN(c2ccccc2)CC1	28µM	n[2.33 µM]	x	n	56µM	u
